The values that follow come from PubChem BioAssay (NCI).

Some test systems named below: SK-MEL-2 melanoma; EKVX NSCLC; SN12C renal; UO-31 renal; ACHN renal; CAKI-1 renal; A498 renal; CCRF-CEM leukemia; MOLT-4 leukemia; SR leukemia; RPMI-8226 leukemia; OVCAR-8 ovarian; OVCAR-5 ovarian; OVCAR-4 ovarian; SK-OV-3 ovarian; IGROV1 ovarian; OVCAR-3 ovarian; HS 578T breast; NCI/ADR-RES ovarian.
What all share (test): NCI-60 one-dose screen, 48 h (100 = growth as untreated, 0 = no growth, -100 = all killed)
What all share (details): 10 µM unless noted

This is part of a sample that, as a whole, favours compounds with a hit. Of some 83,000 tested, about 20% had one in any assay.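 The endpoint reported here, percent growth, reads 100 for growth as untreated, 0 for no net growth and -100 for all cells dead.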 A number with no mark means an inactive call. Calls of active or inactive are those of the source. The calls were made as follows: active = growth percent below 10; inactive = the rest.

As for `O=C(/C=C/c1cccc(Cl)c1)c1ccc(Nc2nc(Nc3ccc(F)cc3)nc(Nc3ccc(Cl)cc3)n2)cc1`, the growth was 72.2% with SK-MEL-2 melanoma; 139% with EKVX NSCLC; 136% in the assay on SN12C renal; 94.6% in the assay with UO-31 renal; 116% in the assay with ACHN renal; 112% in the assay with CAKI-1 renal. Moreover, the growth was 124% in the assay on A498 renal; 103% in the assay on CCRF-CEM leukemia; 94% in the assay with MOLT-4 leukemia; 75.6% in the assay on SR leukemia; 5.94% (active) in the assay with RPMI-8226 leukemia; 92.8% in the assay on OVCAR-8 ovarian. The growth in the assay on OVCAR-5 ovarian is 98%; in the assay on OVCAR-4 ovarian, 111%; in the assay with SK-OV-3 ovarian, 131%; in the assay with IGROV1 ovarian it was 113%; with OVCAR-3 ovarian, 130%; in the assay on HS 578T breast, 110%. Moreover, the growth in the assay on NCI/ADR-RES ovarian is 100%.
For the compound `Nc1ncnc2c1C(c1ccc(Br)cc1)c1sc3c(F)cccc3c1O2` (centres undefined), the growth in the assay with SK-MEL-2 melanoma was 110%; in the assay with EKVX NSCLC it was 69.3%; with SN12C renal, 104%; in the assay on UO-31 renal, 64.2%; in the assay on ACHN renal, 93.7%; with CAKI-1 renal, 79.4%. In addition, the growth is 114% in the assay with A498 renal; 97.8% in the assay with CCRF-CEM leukemia; 101% in the assay with MOLT-4 leukemia; 85.6% with SR leukemia; 100% with RPMI-8226 leukemia; 101% with OVCAR-8 ovarian. In addition, the growth was 99.8% with OVCAR-5 ovarian; 87.4% with OVCAR-4 ovarian; 102% with SK-OV-3 ovarian; 81.6% in the assay on IGROV1 ovarian; 103% with OVCAR-3 ovarian; 94.8% with HS 578T breast. For the same compound, the growth in the assay on NCI/ADR-RES ovarian is 96.1%.
On to `Cn1cc(-c2csc(-c3c[nH]c4ccc(Br)cc34)n2)c2ccnc(Cl)c21`, for which the growth was 85.4% in the assay on SK-MEL-2 melanoma; 69.1% with EKVX NSCLC; 67.5% with SN12C renal; 48.8% in the assay with UO-31 renal; 39.2% in the assay on ACHN renal; 66.5% in the assay on CAKI-1 renal. Further, the growth was 51.6% with A498 renal; 39.5% in the assay with CCRF-CEM leukemia; 56.4% in the assay on MOLT-4 leukemia; 31.6% with SR leukemia; 51.4% in the assay with RPMI-8226 leukemia; 63.8% in the assay with OVCAR-8 ovarian. Besides, the growth with OVCAR-5 ovarian is 114%; in the assay with OVCAR-4 ovarian, 53.6%; with SK-OV-3 ovarian it was 78.1%; in the assay with IGROV1 ovarian, 65.9%; with OVCAR-3 ovarian it was 77.4%; with NCI/ADR-RES ovarian, 65.6%.
In the case of `O=C(N(c1ccccc1)c1ccccc1)n1cc(I)c2nc(Cl)nc(Cl)c21`, the growth with SK-MEL-2 melanoma was 70.5%; in the assay with EKVX NSCLC, 71.1%; in the assay with SN12C renal, 34.8%; with UO-31 renal, 54.4%; with ACHN renal it was 57.9%; with CAKI-1 renal, 39.6%. Besides, the growth with A498 renal is 67.9%; with CCRF-CEM leukemia, 4.32% (active); in the assay with MOLT-4 leukemia, 2.48% (active); in the assay on SR leukemia, 18.9%; in the assay with RPMI-8226 leukemia, 0.0387% (active); in the assay on OVCAR-8 ovarian, 22.6%. Moreover, the growth in the assay on OVCAR-5 ovarian is 63.7%; with OVCAR-4 ovarian it was 68.4%; in the assay on SK-OV-3 ovarian, 60.9%; with IGROV1 ovarian, 61.8%; with OVCAR-3 ovarian, 25.8%; with HS 578T breast it was 39.1%. In the assay on NCI/ADR-RES ovarian, the growth is 42.4%.
With `O=C1c2c(c3c4ccccc4[nH]c3c3ccc4ccccc4c23)C(=O)N1CCN1CCOCC1`, the growth with SK-MEL-2 melanoma was 69.9%; in the assay on EKVX NSCLC it was 61.8%; in the assay on SN12C renal it was 30.2%; in the assay on UO-31 renal, 27.6%; in the assay with ACHN renal, 15.3%; in the assay with CAKI-1 renal, 32.8%. The growth with A498 renal is 61.4%; in the assay on CCRF-CEM leukemia, 10.9%; in the assay on MOLT-4 leukemia it was 6.38% (active); with SR leukemia, 13.1%; in the assay with RPMI-8226 leukemia, 7.91% (active); in the assay with OVCAR-8 ovarian, 31.5%. The growth was 71.7% in the assay with OVCAR-5 ovarian; 57.7% in the assay on OVCAR-4 ovarian; 81.2% in the assay on SK-OV-3 ovarian; 30% with IGROV1 ovarian; 44.1% with OVCAR-3 ovarian; 62.5% in the assay on HS 578T breast. Besides, the growth in the assay with NCI/ADR-RES ovarian is 21.1%.
As for `CC(=O)Oc1ccc(/C(=C(\C)c2ccc(Cl)cc2)c2ccc(OCCN3CCCCC3)cc2)cc1`, the growth in the assay with SK-MEL-2 melanoma is 58.4%; in the assay on EKVX NSCLC, 62.7%; in the assay with SN12C renal it was 64.6%; in the assay with UO-31 renal it was 47.7%; with ACHN renal, 58.3%; in the assay with CAKI-1 renal, 74.9%. For the same compound, the growth is 57.5% in the assay on A498 renal; 17.5% in the assay with CCRF-CEM leukemia; -27.3% (active) in the assay with SR leukemia; 9.5% (active) in the assay with RPMI-8226 leukemia; 57.1% in the assay with OVCAR-8 ovarian; 75.1% in the assay with OVCAR-5 ovarian. In addition, the growth in the assay on OVCAR-4 ovarian was 57.1%; in the assay on SK-OV-3 ovarian it was 54.6%; in the assay on IGROV1 ovarian, 61.8%; in the assay on OVCAR-3 ovarian, 66.7%; with HS 578T breast, 52.9%; in the assay on NCI/ADR-RES ovarian, 50%.
For the compound `CNc1nnc2n(-c3ccccc3)c(=O)c3cnn(-c4ccccc4)c3n12`, the growth is 82% in the assay on SK-MEL-2 melanoma; 90.4% in the assay on EKVX NSCLC; 104% in the assay with SN12C renal; 81.3% in the assay with UO-31 renal; 88.8% with ACHN renal; 81% with CAKI-1 renal. For the same compound, the growth was 71.7% in the assay on A498 renal; 85.8% in the assay on CCRF-CEM leukemia; 72.2% in the assay on MOLT-4 leukemia; 65.2% with SR leukemia; 85.3% in the assay with RPMI-8226 leukemia; 95.7% with OVCAR-8 ovarian. Further, the growth with OVCAR-5 ovarian is 99.3%; in the assay with OVCAR-4 ovarian, 107%; in the assay on SK-OV-3 ovarian, 68.4%; with IGROV1 ovarian, 94.8%; in the assay on OVCAR-3 ovarian it was 104%; with NCI/ADR-RES ovarian, 96.6%.
On to `C=C(C)[C@@H]1CC[C@]2(CO)CC[C@]3(C)[C@H](CC[C@@H]4[C@@]5(C)CC[C@H](NCO)C(C)(C)[C@@H]5CC[C@]43C)[C@@H]12`, for which the growth was -60.9% (active) in the assay with SK-MEL-2 melanoma; 8.09% (active) in the assay with EKVX NSCLC; -92.4% (active) in the assay with SN12C renal; -99.2% (active) with UO-31 renal; -99.2% (active) in the assay with ACHN renal; -96.9% (active) with CAKI-1 renal. For the same compound, the growth in the assay with A498 renal was 79%; in the assay on CCRF-CEM leukemia it was -9.15% (active); in the assay on MOLT-4 leukemia, -26.7% (active); in the assay with SR leukemia it was -29.5% (active); with RPMI-8226 leukemia it was -42% (active); in the assay on OVCAR-8 ovarian it was -43.8% (active). In addition, the growth in the assay on OVCAR-5 ovarian is -91.2% (active); in the assay with OVCAR-4 ovarian, -93.7% (active); with SK-OV-3 ovarian, -87.5% (active); in the assay with IGROV1 ovarian, -94.1% (active); with OVCAR-3 ovarian it was -81.9% (active); in the assay with HS 578T breast, -58.3% (active). For the same compound, the growth in the assay with NCI/ADR-RES ovarian is -53.6% (active).
